Measured values as given in the supplement of paper PMC10849652.
Of roughly 8,800 targets only a part is listed; those with a hit were picked by preference. About 0.5% of all pairs of compound and target were hits. Values without a mark were called inactive.

Assays:
Test in all cases: log2 fold change, soluble protein after heating vs DMSO (PISA); higher = thermal stabilisation; K562 lysate, 10 uM; active = over 0.2 and 3.5 SD of the protein, either way, in both replicates (recomputed)
erlotinib = compound: C#Cc1cccc(Nc2ncnc3cc(OCCOC)c(OCCOC)cc23)c1 [erlotinib]
Summary of the method: (§1)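 Dounce homogenisation of K562 pellets in PBS pH 7.4 with 1 mM MgCl2 produced a crude extract, used at 1 mg/mL protein. Exposure to 10 μM compound lasted 30 min, and aliquots were then heated for 3 min across 48°C-58°C, pooled and brought to 0.5% NP-40 at 4°C. The supernatant after 21,000xg for 90 min was quantified by TMTpro 16plex LC-MS/MS with channel sums equalised. Duplicate values are given as log-two fold change in thermal stability relative to solvent controls.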

[1] = compound: C/C(=N\NC(=O)C1=CC(=CC=C1)S(=O)(=O)N2CCOCC2)/C3=C(C=CC(=C3)Cl)O
Summary of the method: as §1

[2] = compound: C1=CC(=CC=C1C2=NC3=C(N2)C=C(C=C3)C(=O)N)OC4=CC=C(C=C4)Cl
Summary of the method: as §1

[3] = compound: C1=CC2=C(C=CC(=C2)/C=C\3/C(=O)NC(=NCC4=CC=CS4)S3)N=C1
Summary of the method: as §1

[4] = compound: C1=CC2=NC=CN=C2C=C1/C=C/3\C(=O)NC(=O)S3
Summary of the method: as §1

[5] = compound: C1=CC=C(C=C1)C2=NC(=C(N2)C3=CC=NC=C3)C4=CC(=C(C=C4)Cl)O
Summary of the method: as §1

[6] = compound: C1=CC=C2C(=C1)C3=NNC4=CC=CC(=C43)C2=O
Summary of the method: as §1

[7] = compound: C1CCN(C1)C(=O)NC2=CC=CC(=C2)NC3=NC=C(C(=N3)NCCC4=CN=CN4)Br
Summary of the method: as §1

[8] = compound: C1CN(CCC1(CC2=CC=C(C=C2)Cl)N)C3=NC=NC4=C3C=CN4
Summary of the method: as §1

IRAK-1-4 Inhibitor I = compound: C1COCCN1CCN2C3=CC=CC=C3N=C2NC(=O)C4=CC(=CC=C4)[N+](=O)[O-] [IRAK-1-4 Inhibitor I]
Summary of the method: as §1

ibrutinib = compound: C=CC(=O)N1CCC[C@@H](n2nc(-c3ccc(Oc4ccccc4)cc3)c3c(N)ncnc32)C1 [ibrutinib]
Summary of the method: as §1

[9] = compound: CC(=O)c1cnc2ccc(-c3cc(Cl)c(O)c(Cl)c3)nc2c1N[C@H]1CC[C@H](CN(C)C)CC1
Summary of the method: as §1

ralimetinib = compound: CC(C)(C)Cn1c(N)nc2ccc(-c3[nH]c(C(C)(C)C)nc3-c3ccc(F)cc3)nc21 [ralimetinib]
Summary of the method: as §1

[10] = compound: CC(C)(O)CC(=O)NCCn1ccc2ncnc(Nc3ccc(Oc4cccc(C(F)(F)F)c4)c(Cl)c3)c21
Summary of the method: as §1

[11] = compound: CC(C)C1=C2N=C(C=C(N2N=C1)NCC3=CC=CC=C3)NCCCCCCN
Summary of the method: as §1

[12] = compound: CC1=C(C(CC(=O)N1)C2=CC=C(C=C2)C(F)(F)F)C(=O)NC3=C(C=C4C(=C3)C=NN4)F
Summary of the method: as §1

[13] = compound: CC1=C(C2=C(C=C1)C(=O)C3=CC=CC=C3N2CCCN)C
Summary of the method: as §1

[14] = compound: CC1=C(C=C(C=C1)NC(=O)C2=CC(=CC=C2)C(C)(C)C#N)NC3=CC4=C(C=C3)N=CN(C4=O)C
Summary of the method: as §1

[15] = compound: CC1=C(C=C(C=C1)NC(=O)C2=CC(=CC=C2)N(C)C)NC(=O)C3=CC=C(C=C3)O
Summary of the method: as §1

[16] = compound: CC1=CC=C(C=C1)SC2=C3C=C(SC3=CN=C2)C(=O)N
Summary of the method: as §1

Sequence of UniProt O60488 (O60488 whole entry, looked up): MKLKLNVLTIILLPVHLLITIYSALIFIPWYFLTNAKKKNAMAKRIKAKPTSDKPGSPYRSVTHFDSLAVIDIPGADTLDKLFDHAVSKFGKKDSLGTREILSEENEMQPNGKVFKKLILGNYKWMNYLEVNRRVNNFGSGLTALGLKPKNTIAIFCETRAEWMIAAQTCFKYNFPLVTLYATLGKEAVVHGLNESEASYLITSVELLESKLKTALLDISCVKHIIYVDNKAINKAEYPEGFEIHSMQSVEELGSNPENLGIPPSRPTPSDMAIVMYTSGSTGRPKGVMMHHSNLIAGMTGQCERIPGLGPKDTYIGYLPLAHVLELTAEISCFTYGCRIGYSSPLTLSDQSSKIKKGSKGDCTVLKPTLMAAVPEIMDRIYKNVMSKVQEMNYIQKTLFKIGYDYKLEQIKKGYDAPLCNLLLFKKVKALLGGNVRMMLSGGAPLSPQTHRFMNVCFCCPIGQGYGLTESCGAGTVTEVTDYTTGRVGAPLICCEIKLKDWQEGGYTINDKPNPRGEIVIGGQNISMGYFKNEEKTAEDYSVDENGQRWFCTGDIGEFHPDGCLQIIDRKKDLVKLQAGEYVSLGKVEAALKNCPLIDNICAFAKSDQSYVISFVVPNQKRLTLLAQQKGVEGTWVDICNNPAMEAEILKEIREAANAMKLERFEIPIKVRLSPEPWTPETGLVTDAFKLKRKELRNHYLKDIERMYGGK
Sequence of UniProt Q12797 (Q12797 whole entry, looked up): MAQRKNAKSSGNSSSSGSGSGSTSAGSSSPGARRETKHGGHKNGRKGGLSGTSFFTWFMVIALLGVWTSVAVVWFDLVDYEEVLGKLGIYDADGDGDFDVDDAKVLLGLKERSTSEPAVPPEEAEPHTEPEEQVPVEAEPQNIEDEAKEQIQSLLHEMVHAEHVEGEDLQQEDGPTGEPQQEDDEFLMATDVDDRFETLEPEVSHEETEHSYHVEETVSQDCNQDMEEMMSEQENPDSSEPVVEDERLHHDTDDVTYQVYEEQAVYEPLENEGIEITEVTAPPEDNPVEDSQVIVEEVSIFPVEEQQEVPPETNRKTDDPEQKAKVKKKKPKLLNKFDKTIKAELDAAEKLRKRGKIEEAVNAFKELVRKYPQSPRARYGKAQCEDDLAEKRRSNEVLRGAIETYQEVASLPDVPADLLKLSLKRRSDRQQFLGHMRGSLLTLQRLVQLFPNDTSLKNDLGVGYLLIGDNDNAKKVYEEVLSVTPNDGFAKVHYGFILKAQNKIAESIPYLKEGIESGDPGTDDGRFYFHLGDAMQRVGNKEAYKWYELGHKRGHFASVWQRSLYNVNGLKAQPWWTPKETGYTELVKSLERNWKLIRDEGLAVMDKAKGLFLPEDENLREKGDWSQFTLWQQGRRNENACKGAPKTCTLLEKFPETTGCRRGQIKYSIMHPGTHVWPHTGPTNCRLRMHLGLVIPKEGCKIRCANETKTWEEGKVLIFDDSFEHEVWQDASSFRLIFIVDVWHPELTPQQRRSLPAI
Sequence of UniProt Q9NUQ8 (Q9NUQ8 whole entry, looked up): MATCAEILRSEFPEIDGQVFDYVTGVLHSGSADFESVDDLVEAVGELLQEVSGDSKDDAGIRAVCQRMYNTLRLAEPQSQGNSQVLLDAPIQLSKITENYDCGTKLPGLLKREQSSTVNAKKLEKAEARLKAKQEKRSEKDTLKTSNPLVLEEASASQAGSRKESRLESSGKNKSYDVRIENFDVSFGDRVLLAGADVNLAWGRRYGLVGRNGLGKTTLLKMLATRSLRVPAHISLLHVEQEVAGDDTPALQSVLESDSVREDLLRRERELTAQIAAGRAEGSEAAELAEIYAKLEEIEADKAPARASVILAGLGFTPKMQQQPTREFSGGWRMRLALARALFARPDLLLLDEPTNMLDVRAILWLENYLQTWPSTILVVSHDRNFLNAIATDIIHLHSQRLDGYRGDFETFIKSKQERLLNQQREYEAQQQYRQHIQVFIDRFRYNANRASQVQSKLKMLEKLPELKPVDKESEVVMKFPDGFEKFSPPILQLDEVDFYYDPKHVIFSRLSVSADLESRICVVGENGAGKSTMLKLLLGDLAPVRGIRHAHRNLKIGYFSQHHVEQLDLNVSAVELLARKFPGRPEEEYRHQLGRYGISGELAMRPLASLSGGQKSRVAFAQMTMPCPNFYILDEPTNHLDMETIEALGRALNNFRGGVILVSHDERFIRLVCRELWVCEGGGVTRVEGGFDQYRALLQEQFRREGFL
Sequence of UniProt P55265 (P55265 whole entry, looked up): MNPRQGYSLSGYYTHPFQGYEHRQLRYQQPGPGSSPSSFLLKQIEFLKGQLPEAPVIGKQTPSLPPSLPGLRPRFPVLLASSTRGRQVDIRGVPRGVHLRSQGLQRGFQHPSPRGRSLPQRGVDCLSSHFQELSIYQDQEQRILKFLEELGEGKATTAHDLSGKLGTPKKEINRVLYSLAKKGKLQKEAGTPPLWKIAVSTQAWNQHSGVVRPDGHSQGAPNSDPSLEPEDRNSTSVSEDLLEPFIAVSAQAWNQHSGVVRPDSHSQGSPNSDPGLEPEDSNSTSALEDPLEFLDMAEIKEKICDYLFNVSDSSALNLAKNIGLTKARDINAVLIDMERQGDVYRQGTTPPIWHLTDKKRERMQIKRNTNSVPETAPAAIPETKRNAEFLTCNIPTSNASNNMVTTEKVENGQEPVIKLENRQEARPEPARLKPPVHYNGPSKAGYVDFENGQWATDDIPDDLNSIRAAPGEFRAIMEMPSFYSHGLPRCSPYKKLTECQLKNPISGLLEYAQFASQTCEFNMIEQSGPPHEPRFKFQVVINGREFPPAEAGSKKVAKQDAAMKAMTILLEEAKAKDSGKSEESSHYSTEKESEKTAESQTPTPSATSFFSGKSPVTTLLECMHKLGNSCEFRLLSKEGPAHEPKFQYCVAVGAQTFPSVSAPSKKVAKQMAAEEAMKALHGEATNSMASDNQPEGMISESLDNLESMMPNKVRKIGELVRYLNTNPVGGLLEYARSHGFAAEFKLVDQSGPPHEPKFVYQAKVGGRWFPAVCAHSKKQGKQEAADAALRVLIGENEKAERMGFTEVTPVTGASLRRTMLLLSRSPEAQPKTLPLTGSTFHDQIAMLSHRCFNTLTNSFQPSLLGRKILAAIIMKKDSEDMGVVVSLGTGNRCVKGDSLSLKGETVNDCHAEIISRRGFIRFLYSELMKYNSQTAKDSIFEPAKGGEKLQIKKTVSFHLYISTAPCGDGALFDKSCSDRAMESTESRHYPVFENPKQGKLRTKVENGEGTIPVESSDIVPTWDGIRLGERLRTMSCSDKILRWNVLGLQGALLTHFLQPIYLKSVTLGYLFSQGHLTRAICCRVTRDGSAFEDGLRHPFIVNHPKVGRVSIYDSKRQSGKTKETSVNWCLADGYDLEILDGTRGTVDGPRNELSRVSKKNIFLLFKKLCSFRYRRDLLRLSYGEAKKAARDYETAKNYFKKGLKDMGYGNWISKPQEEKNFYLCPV
Sequence of UniProt Q96NW4 (Q96NW4 whole entry, looked up): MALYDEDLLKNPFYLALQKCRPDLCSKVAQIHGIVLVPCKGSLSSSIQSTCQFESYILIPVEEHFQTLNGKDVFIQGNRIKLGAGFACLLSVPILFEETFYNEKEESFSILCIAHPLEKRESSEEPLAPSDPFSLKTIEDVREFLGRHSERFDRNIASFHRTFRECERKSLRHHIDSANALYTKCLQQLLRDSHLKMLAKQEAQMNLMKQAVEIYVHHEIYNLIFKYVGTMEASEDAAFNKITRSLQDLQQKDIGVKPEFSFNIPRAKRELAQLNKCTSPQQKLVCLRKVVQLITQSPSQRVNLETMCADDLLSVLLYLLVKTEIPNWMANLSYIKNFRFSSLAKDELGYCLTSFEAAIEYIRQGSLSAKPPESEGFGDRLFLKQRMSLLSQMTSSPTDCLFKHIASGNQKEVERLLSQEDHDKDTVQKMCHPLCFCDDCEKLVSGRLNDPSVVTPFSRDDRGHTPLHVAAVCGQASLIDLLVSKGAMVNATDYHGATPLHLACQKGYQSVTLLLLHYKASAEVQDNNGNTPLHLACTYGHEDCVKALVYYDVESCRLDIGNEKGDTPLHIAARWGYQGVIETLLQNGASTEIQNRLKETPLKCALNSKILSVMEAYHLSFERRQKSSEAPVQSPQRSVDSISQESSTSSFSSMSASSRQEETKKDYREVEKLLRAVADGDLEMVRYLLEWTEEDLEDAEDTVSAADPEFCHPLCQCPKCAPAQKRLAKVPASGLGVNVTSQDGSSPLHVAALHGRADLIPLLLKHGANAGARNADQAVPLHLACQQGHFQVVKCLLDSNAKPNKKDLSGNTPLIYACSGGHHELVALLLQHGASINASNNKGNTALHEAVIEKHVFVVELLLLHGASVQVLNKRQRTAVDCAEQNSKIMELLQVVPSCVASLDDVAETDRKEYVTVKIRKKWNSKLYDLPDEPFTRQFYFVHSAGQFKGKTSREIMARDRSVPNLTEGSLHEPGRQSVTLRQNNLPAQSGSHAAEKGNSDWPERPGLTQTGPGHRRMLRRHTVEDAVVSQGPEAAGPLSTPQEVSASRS
Sequence of UniProt Q9UJX3 (Q9UJX3 whole entry, looked up): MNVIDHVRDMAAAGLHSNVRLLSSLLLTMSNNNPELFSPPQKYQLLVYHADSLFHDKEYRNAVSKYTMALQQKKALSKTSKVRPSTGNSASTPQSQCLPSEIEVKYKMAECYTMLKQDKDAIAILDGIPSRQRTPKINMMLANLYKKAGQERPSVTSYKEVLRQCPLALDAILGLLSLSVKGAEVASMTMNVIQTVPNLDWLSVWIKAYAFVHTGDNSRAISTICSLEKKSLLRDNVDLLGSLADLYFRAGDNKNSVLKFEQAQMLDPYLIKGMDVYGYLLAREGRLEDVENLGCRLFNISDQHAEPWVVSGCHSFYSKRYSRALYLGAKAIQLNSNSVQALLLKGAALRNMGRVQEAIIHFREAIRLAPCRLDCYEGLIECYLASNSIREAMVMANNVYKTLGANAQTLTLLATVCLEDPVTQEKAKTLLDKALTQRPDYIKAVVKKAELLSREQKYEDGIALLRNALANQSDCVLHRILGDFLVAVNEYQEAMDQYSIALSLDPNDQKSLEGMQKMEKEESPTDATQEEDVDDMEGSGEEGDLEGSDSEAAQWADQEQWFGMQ

Target | log2 fold change (erlotinib) | log2 fold change [1] | log2 fold change [2] | log2 fold change [3] | log2 fold change [4] | log2 fold change [5] | log2 fold change [6] | log2 fold change [7] | log2 fold change [8] | log2 fold change (IRAK-1-4 Inhibitor I) | log2 fold change (ibrutinib) | log2 fold change [9] | log2 fold change (ralimetinib) | log2 fold change [10] | log2 fold change [11] | log2 fold change [12] | log2 fold change [13] | log2 fold change [14] | log2 fold change [15] | log2 fold change [16]
AKAP8 (UniProt O43823) | -0.015 | 0.002 | 0.038 | -0.005 | -0.04 | 0.045 | -0.047 | 0.044 | 0 | 0.089 | 0 | -0.019 | -0.039 | -0.084 | -0.009 | 0.076 | -0.056 | -0.158 | 0.016 | -0.03
ANKRD52 (UniProt Q8NB46) | 0.056 | -0.288 | 0.026 | -0.011 | 0.021 | 0.013 | -0.092 | 0.008 | 0.072 | 0.051 | 0.01 | -0.089 | -0.002 | -0.025 | 0.022 | 0.007 | -0.058 | 0.011 | 0.047 | -0.363 (active)
AFF1 isoform 2 (UniProt P51825) | -0.001 | -0.085 | 0.027 | 0.071 | -0.068 | -0.007 | -0.041 | -0.002 | 0.005 | 0.021 | 0.136 | -0.028 | 0.078 | -0.02 | -0.001 | 0.037 | -0.047 | 0.023 | 0.02 | -0.002
ACSL4 (UniProt O60488) | 0.004 | -0.074 | -0.053 | 0.062 | 0.022 | -0.014 | -0.032 | -0.065 | -0.007 | 0.04 | 0.035 | -0.012 | 0.051 | -0.022 | -0.015 | 0.027 | -0.079 | -0.044 | 0.052 | 0.021
ANKRD27 (UniProt Q96NW4) | 0.087 | -0.025 | 0.07 | 0.04 | -0.033 | 0.02 | -0.094 | -0.036 | 0 | 0.014 | 0.016 | -0.003 | -0.028 | -0.009 | 0.032 | 0.033 | -0.014 | 0.089 | 0.013 | -0.102
ABCF3 (UniProt Q9NUQ8) | 0.005 | 0.013 | -0.049 | 0.011 | 0.009 | -0.011 | -0.065 | 0.022 | -0.033 | -0.037 | 0.008 | 0.035 | 0.067 | 0.046 | -0.013 | 0.009 | -0.012 | -0.02 | 0.018 | 0.001
ABCF2 isoform 2 (UniProt Q9UG63) | 0.046 | -0.029 | -0.049 | -0.025 | 0.01 | 0.018 | -0.042 | 0.049 | 0.016 | -0.047 | -0.012 | 0.013 | 0.059 | 0.003 | 0.01 | 0.007 | -0.008 | -0.013 | 0.021 | 0.012
AFF4 (UniProt Q9UHB7) | -0.003 | -0.152 | 0.007 | -0.063 | 0.021 | 0.048 | 0.003 | 0.032 | 0.016 | -0.031 | 0.172 | -0.009 | -0.049 | 0.033 | -0.008 | -0.028 | -0.047 | 0.009 | 0.002 | 0.024
ALKBH4 (UniProt Q9NXW9) | 0.014 | -0.073 | 0.026 | -0.011 | 0.017 | -0.052 | -0.069 | 0 | 0.019 | 0.003 | 0.076 | 0.056 | 0.032 | 0.003 | -0.031 | 0.031 | -0.036 | 0.004 | -0.006 | 0.002
ARMC6 (UniProt Q6NXE6) | 0.012 | -0.026 | -0.093 | 0.022 | 0.04 | 0.006 | -0.027 | 0.021 | -0.031 | -0.005 | 0.023 | 0.005 | 0.007 | -0.005 | 0.002 | -0.013 | 0.001 | -0.011 | 0.016 | 0
AGPAT1 (UniProt Q99943) | 0.012 | 0.027 | -0.145 | 0.05 | 0.028 | -0.023 | -0.01 | -0.019 | 0.01 | 0.036 | -0.121 | -0.05 | 0.027 | -0.051 | -0.026 | 0.06 | 0.012 | 0.02 | 0.043 | 0.042
ASPH (UniProt Q12797) | 0.003 | -0.028 | -0.013 | 0.075 | -0.011 | 0.006 | -0.022 | -0.011 | 0.01 | -0.016 | 0.015 | -0.004 | -0.006 | -0.001 | -0.028 | 0.052 | 0.076 | -0.025 | 0.025 | 0
ANAPC7 (UniProt Q9UJX3) | -0.001 | 0.006 | 0.002 | 0.024 | -0.016 | 0.003 | 0.027 | 0 | -0.017 | 0.005 | -0.007 | 0.002 | 0.015 | -0.009 | 0.001 | 0.01 | 0.002 | 0.022 | 0.023 | 0.01
ABHD17A isoform 2 (UniProt Q96GS6) | -0.016 | -0.046 | 0.081 | 0.025 | 0.022 | -0.009 | -0.07 | -0.023 | 0.025 | 0.006 | -0.03 | 0.011 | 0.039 | -0.035 | 0.032 | -0.042 | -0.065 | -0.023 | -0.097 | -0.098
ARAF (UniProt P10398) | -0.002 | -0.129 | -0.018 | 0.014 | -0.046 | 0.067 | 0.03 | 0.012 | -0.049 | -0.02 | 0.071 | -0.012 | 0.029 | -0.01 | 0.058 | -0.007 | 0.004 | 0.004 | 0.041 | 0.003
ADAR isoform 4 (UniProt P55265) | -0.029 | -0.114 | -0.06 | -0.031 | 0.002 | 0.001 | -0.029 | 0.002 | -0.017 | 0 | 0.152 | -0.025 | 0.029 | -0.019 | -0.03 | 0.018 | 0.016 | -0.002 | 0.015 | -0.021
